# PubChem BioAssay AID686978 (National Center for Advancing Translational Sciences (NCATS), 2013)
# In all, about 420,000 compounds went through this assay and about 64,000 (15%) were called active. Not shown: some 27% with an inconclusive outcome. The call rests on the fitted dose curve; in most records, active means well fitted inhibition curve with a large enough effect; inconclusive means small, poorly fitted or top-dose-only effect; inactive means flat fitted curve, though single readings scatter. These entries were drawn from the full list. Where a call stands in place of a potency, no number is given.
# Experiment: qHTS for Inhibitors of human tyrosyl-DNA phosphodiesterase 1 (TDP1): qHTS in cells in absence of CPT; further: nearly all actives have a fitted effect of over 55% in size
# Conditions: DT40 Tdp1-/- hTDP1 cells, no CPT, ATP luminescence, 48 h; activity change, negative = growth inhibition: at 46.2 µM (top of the series)
# Procedure, shortened: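 Stably hTDP1-transfected Tdp1-null chicken DT40 cells were treated with library compounds minus camptothecin and grown for at least 48 hr at 37 °C, after which cellular ATP was quantified by luminescence.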
# Potency means the concentration at half of the fitted maximal effect.
row,SMILES,Potency
1,CN(C)c1ccc(/C=N/Nc2cc(N3CCOCC3)nc(N3CCOCC3)n2)cc1,inactive
2,CC(=O)N1CCC2(CCCN(Cc3ccccc3)C2)CC1,inactive
3,COc1ccc(-c2nc(SCC(=O)N3CCOCC3)n[nH]2)cc1,inactive
4,CC1(C(=O)NS(=O)(=O)c2ccc(Cl)cc2)CCN1C(=O)CC1CCCC1 (stereo not given),inactive
5,CCOc1ccc(OCC(=O)OC(C)C(=O)NC2CCCCC2C)cc1 (stereo not given),inactive
6,COc1ccc2sc(-c3ccc(N(C)C)cc3)c(C#CCO)c2c1,18.4 µM (active)
7,COc1cc(/C=N/NC(=O)CCc2n[nH]c(=O)[nH]c2=O)ccc1O,inactive
8,O=C(CN1C(=O)NC2(CCCC2)C1=O)NCC1CCCO1 (stereo not given),inactive
9,CCOC(=O)C1=C(C)NC(=O)N(C(C)=O)C1c1ccc(Cl)cc1 (stereo not given),inactive
10,CCc1[nH]nc(C(=O)N2CCCC(CNS(=O)(=O)c3cccs3)C2)c1C (stereo not given),inactive
11,O=C(c1cc(COc2c(F)cccc2F)on1)N1CCSCC1,inactive
12,COc1ccc(NC(=S)N2CCCC(CO)C2)c(OC)c1 (stereo not given),inactive
13,Cn1c(C(=O)NCCCN2CCCCC2)cc2sccc21,inactive
14,CCOC(=O)c1c(C)oc2nc(C)nc(N3CCN(c4ccc(OC)cc4)CC3)c12,8.2 µM (active)
15,O=C1C2C3C=CC(C3)C2C(=O)N1c1ccc(-c2nc3ccccc3c(=O)o2)cc1 (stereo not given),inactive
16,COc1ccc(Cn2ccc3nc(C)c(C(=O)Nc4ccc(C)c(F)c4)cc3c2=O)cc1,inactive
17,CCCCNC(=O)C1(O)c2ccccc2NC(=O)N1c1ccc(Cl)cc1 (stereo not given),inactive
18,CCC(C)NC(=O)/C=C/c1ccc(S(=O)(=O)NCc2ccco2)cc1 (stereo not given),inactive
19,O=C1CN(C(=O)COc2c(Cl)cccc2Cl)c2ccccc2N1,inactive
20,Cc1c(C)c2ccc(OCC(=O)N3CCC(C(=O)O)CC3)c(C)c2oc1=O,inactive
21,O=C(COc1ccc(Cl)cc1)NCCSc1ccccc1,inactive
22,C=CCNC(=S)NNc1ncnc2sc3c(c12)CC(C)(C)OC3,5.17 µM (active)
23,Cc1c(NC(=O)c2cc(-c3ccc(Cl)s3)nc3ccccc23)c(=O)n(-c2ccccc2)n1C,16.4 µM (active)
24,CCCCSc1ncnc2c1sc1nc(N3CCOCC3)c3c(c12)CCCC3,inactive
25,COCCn1c(C)cc(C2=NNC(=Nc3ccc(F)cc3)SC2)c1C,14.6 µM (active)
26,Cc1c(C(=O)N(C)CCc2cnn(C)c2)oc2c(F)cccc12,inactive
27,O=S(=O)(c1ccc(F)cc1)N1CCN=C1SCc1cccc(F)c1,inactive

row,SMILES,Potency
1,Cc1cc(Oc2ccccc2)nc(N2CCOCC2)n1,inactive
2,Cc1cc(-c2ccc(S(=O)(=O)N3CCc4ccccc4C3)s2)on1,inactive
3,COc1ccccc1N1CCN(S(=O)(=O)c2ccc(Cl)cc2)CC1,inactive
4,O=C(c1ccc(Br)o1)N(c1ccccn1)C1CCCCC1,23.1 µM (active)
5,COc1cc2c(cc1OC)C(C(=O)Nc1cc(C)c(OC)c(C)c1)CC(=O)N2 (stereo not given),inactive
6,CCOC(=O)CNC(=O)CSc1nnnn1-c1cc(C)ccc1C,inactive
7,COc1ccc(C(=O)CN(C(=O)c2ccc(Cl)cc2)N2C(=O)c3ccccc3C2=O)cc1,inactive
8,O=c1[nH]c2ccccc2s1,inactive
9,Cc1cc(C)n(CCC(=O)N2CCN(S(=O)(=O)c3ccc(C)c(C)c3)CC2)n1,inactive
10,CCC(=O)Oc1cccc(C(=O)Nc2ccc(-c3nnc(-c4ccco4)o3)cc2)c1,5.8 µM (active)
11,Cc1occc1-c1nnc(SCC(=O)NC2CCCCC2)o1,inactive
12,Cc1cccc(OCC(=O)Nc2ccccc2F)c1,inactive
13,COc1ccc(C(=O)NNc2cc(C)nc(NNC(=O)c3ccc(OC)cc3)n2)cc1,inactive
14,CCOC(=O)c1c(NC(=O)CSc2nnc(C)c(=O)[nH]2)sc2c1CCC2,inactive
15,CN=C1S/C(=C\c2c(OC)cc(OC)cc2OC)C(=O)N1C,inactive
16,C=CCn1c(SCC(=O)CC(=O)OCC)nc2cc(C(=O)N3CCC(C(N)=O)CC3)ccc2c1=O,inactive
17,Cc1nc2c(OCc3ccc(Cl)cc3Cl)cccn2c1N(C)CC1CC1,16.4 µM (active)
18,Cc1nnsc1C(=O)Nc1cccc(Cl)c1C,inactive
19,COCC(C)NC(=O)c1ccc(Cl)c(Cl)c1 (stereo not given),inactive
20,O=C(CSc1nnc(Cn2cnc3ccccc32)o1)c1ccccc1,10.3 µM (active)
21,CCCS(=O)(=O)c1c(Nc2ccccc2C)sc(C(=O)c2ccccc2)c1N,16.4 µM (active)
22,COc1ccccc1CCNC(=O)CN1C(=O)NC2(CCCC2)C1=O,inactive
23,C=CCC(CC=C)(C(N)=O)c1ccccc1,inactive
24,COc1ccc(CCNC(=O)CN(C)S(=O)(=O)c2ccc3nc(C)sc3c2)cc1OC,inactive
25,COc1ccc2c(c1)N(C)/C(=C1/SC(=S)N(NC(C)=O)C1=O)S2,inactive
26,Cc1cc(C(=O)NC2CCCc3c2cnn3-c2cccc(C)c2C)c(C)o1 (stereo not given),8.2 µM (active)
27,COc1ccc(C(=O)NCc2ccc(Cl)cc2)cc1S(=O)(=O)N1CCCC1,inactive

row,SMILES,Potency
1,O=C1/C(=C/c2coc3ccc(O)cc3c2=O)SC(=S)N1c1ccccc1,16.4 µM (active)
2,CCOC(=O)[C@]12CCCC=C1N(Cc1ccc(Cl)cc1Cl)C(=O)[C@H](CC(=O)N1CCCCC1)C2,23.1 µM (active)
3,CNC(=S)NNC(=O)c1sccc1OCc1ccccc1,inactive
4,COc1ccccc1N(CC(=O)N/N=C(\C)c1ccccc1O)S(=O)(=O)c1ccc(C)cc1,1.64 µM (active)
5,Fc1ccc2[nH]c3c(N4CCN(Cc5ccc6c(c5)OCO6)CC4)ncnc3c2c1,2.31 µM (active)
6,Nc1cccc(-c2cncc(N3CCN(Cc4ccccn4)CC3)n2)c1,inactive
7,CCCCN(C)CCCNC(=O)c1cc(-c2cccs2)nc2ccccc12,29.1 µM (active)
8,N/C(=N\OC(=O)/C=C/c1ccccc1)c1ccc(Br)cc1,inactive
9,Cc1cc(C(=O)CSc2nc(N)cc(=O)[nH]2)c(C)n1CCc1ccc(Cl)cc1,16.4 µM (active)
10,N/C(=N\S(=O)(=O)c1ccc(Cl)cc1)N1CCOCC1,inactive
11,Cc1cc(C)c(NC(=O)C[N+](C)(C)CC(O)COc2cccc3ccccc23)c(C)c1 (stereo not given),18.4 µM (active)
12,CC(=O)O[C@H]1CC[C@@]2(C)[C@@H](CC[C@@H]3[C@@H]2CC[C@]2(C)[C@@H](C(C)(C)O)C[C@@H]32)C1,inactive
13,COc1ccccc1CNC(=O)c1ccc(-n2c(C)cc3c2CCCC3)cc1,14.6 µM (active)
14,COC(C[C@@H](O)C[C@H](O)[C@H](C)OCc1ccccc1)OC,inactive
15,CN(C)S(=O)(=O)c1cccc(-c2nn(-c3ccccc3)cc2/C=C2\SC(=S)N(CC(=O)O)C2=O)c1,inactive
16,CCOC(=O)C1CCN(C(=O)Nc2ccc(Cl)cc2)CC1,inactive
17,COc1ccc(CC(=O)Nc2c(C(N)=O)oc3ccccc23)cc1,inactive
18,CCOC(=O)c1cc2cc(-c3c(C(=O)OCC)oc4cc(O)cc(O)c4c3=O)ccc2o1,23.1 µM (active)
19,CCCCCCCCCCCC(=O)O,inactive
20,CSc1ncccc1C(=O)NC1CCCCCC1,inactive
21,CN(Cc1ccccc1)C(=O)[C@@H]1CCCN1C(=O)[C@@H]1CCCN1C(=O)c1c(F)cccc1F,inactive
22,CCOC(=O)C1=C(O)CSC1=Nc1cccc(Cl)c1,inactive
23,c1csc(-c2cn3c(n2)SCC3)c1,inactive
24,COc1ccc(Br)cc1/C=N/NC(=O)c1cccc(S(=O)(=O)N2CCOCC2)c1,inactive
25,COc1ccc(C2CC(=O)n3c(nc4ccccc43)S2)cc1OC (stereo not given),inactive
26,O=C(CCc1ccccc1)NNC(=O)c1ccc(Br)cc1,inactive
27,C=CCn1c(CCNC(=O)c2cccs2)n[nH]c1=S,inactive

row,SMILES,Potency
1,O=C1c2cccc3cccc(c23)C(=O)N1CCCCCc1n[nH]c(=S)o1,inactive
2,O=C(CCN1Cc2ccccc2OC(c2ccccc2)C1)N[C@@H]1CS(=O)(=O)C[C@H]1O (stereo not given in full),inactive
3,N=C1C(=O)OCC1c1ccccc1NC(=O)CN1CCCCC1 (stereo not given),inactive
4,O=C(Oc1ccc2c(c1)CCC2)N1CCOCC1,inactive
5,C=CCN1C(=O)C(Cc2ccc(OCC)cc2)SC1=Nc1ccc(C(=O)O)cc1 (stereo not given),inactive
6,COc1cc(C2C(C(=O)Nc3ccccc3OC)=C(C)Nc3ncnn32)ccc1O (stereo not given),inactive
7,C#CCOCCOCCOCCNc1nc(N2CCN(C(=O)CCCCCCCCCCNC(=O)[C@H]([C@@H](C)CC)n3cc(CCCCN=C(N)N)nn3)CC2)nc(N2CCN(C(=O)CCCCCCCCCCNC(=O)[C@H](CO)n3cc(CCCSC)nn3)CC2)n1,8.2 µM (active)
8,O=C(COC(=O)c1ccc(F)cc1)NCCCc1ccccc1,inactive
9,CCOc1ccc(-c2nnn(CC(=O)N3CCN(c4ccc(F)cc4)CC3)n2)cc1OCC,inactive
10,COc1ccccc1/C=C/C(=O)OCC(=O)NC1CCCCCC1,inactive
11,O=C(COC(=O)c1cc(=O)[nH]c2ccccc12)NCc1cccc(Cl)c1,inactive
12,CCOCCCn1c(SCC(=O)Nc2ccc(CC)cc2)nc2ccccc2c1=O,13 µM (active)
13,COc1ccc(Cl)cc1NC(=O)CNc1ccccc1F,inactive
14,Cc1cccc(OCc2ccc(C(=O)Nc3ccc(F)cc3)cc2)c1,inactive
15,O=C(CSc1nc2ccccc2o1)N1CCN(c2ccccc2)CC1,inactive
16,CC(=O)c1ccc(NC(=O)C2CCCN2S(=O)(=O)c2cccs2)cc1 (stereo not given),inactive
17,CC1Cc2ccccc2N1C(=O)CSc1nnc(C2CC2)n1C (stereo not given),inactive
18,O=C(Nc1ccc(C(=O)O)c(O)c1)c1ccccc1,inactive
19,Cn1cc(CNC(=O)c2ccc(OC3CCN(Cc4ccccn4)CC3)cc2)cn1,inactive
20,CCSC1=NCCN1S(=O)(=O)c1ccc(F)cc1,inactive
21,CCO/C([O-])=N/c1c[n+](N2CCOCC2)no1,inactive
22,Cc1cc([N+](=O)[O-])nn1CC(=O)Nc1ccc(Cc2ccncc2)cc1,inactive
23,COc1ccccc1CN(C)c1nnnn1-c1ccccc1,inactive
24,CN(Cc1ccc(F)cc1)C(=O)CN1C(=O)c2ccccc2S1(=O)=O,inactive
